Results: the supplement of paper PMC7724964
± gives the standard deviation of the averaged measurements.

T1: TSG101 1-145 UEV (domain begin residue: 1, domain end residue: 145), Q99816
T1 chain: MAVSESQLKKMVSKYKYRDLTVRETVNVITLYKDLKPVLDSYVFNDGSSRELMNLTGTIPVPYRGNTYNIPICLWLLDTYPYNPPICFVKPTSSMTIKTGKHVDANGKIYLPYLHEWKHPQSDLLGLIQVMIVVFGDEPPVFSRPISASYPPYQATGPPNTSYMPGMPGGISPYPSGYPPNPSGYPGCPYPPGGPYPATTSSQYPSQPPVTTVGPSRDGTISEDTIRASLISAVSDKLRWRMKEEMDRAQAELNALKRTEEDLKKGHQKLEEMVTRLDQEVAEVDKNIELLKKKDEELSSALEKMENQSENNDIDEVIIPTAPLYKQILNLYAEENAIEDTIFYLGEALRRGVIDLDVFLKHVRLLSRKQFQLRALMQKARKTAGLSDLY


molecular target: UBR5 2391-2453 PABP (domain begin residue: 2391, domain end residue: 2453), O95071; experiment: phage ELISA signal ratio (GST-PRM binding over GST background); higher = stronger binding of peptide-phage to the PRM
Procedure, shortened: (§1)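 Human peptide recognition domains were expressed in 96-well plates as fusions to the C-terminus of glutathione S-transferase (GST) and selected against an M13 phage library displaying randomized hexadecapeptides, cysteine-free and glycine-flanked, on the gene-8 major coat protein. Five selection rounds were run, and approximately 48 individual clones from rounds 4 and 5 were tested by phage ELISA. Each value is the ELISA signal on the GST-domain fusion divided by the signal on GST alone. Positive clones were sequenced.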

UBR5 2391-2453 PABP (domain begin residue: 2391, domain end residue: 2453), O95071, sequence (O95071 whole entry, the tested form may be a part): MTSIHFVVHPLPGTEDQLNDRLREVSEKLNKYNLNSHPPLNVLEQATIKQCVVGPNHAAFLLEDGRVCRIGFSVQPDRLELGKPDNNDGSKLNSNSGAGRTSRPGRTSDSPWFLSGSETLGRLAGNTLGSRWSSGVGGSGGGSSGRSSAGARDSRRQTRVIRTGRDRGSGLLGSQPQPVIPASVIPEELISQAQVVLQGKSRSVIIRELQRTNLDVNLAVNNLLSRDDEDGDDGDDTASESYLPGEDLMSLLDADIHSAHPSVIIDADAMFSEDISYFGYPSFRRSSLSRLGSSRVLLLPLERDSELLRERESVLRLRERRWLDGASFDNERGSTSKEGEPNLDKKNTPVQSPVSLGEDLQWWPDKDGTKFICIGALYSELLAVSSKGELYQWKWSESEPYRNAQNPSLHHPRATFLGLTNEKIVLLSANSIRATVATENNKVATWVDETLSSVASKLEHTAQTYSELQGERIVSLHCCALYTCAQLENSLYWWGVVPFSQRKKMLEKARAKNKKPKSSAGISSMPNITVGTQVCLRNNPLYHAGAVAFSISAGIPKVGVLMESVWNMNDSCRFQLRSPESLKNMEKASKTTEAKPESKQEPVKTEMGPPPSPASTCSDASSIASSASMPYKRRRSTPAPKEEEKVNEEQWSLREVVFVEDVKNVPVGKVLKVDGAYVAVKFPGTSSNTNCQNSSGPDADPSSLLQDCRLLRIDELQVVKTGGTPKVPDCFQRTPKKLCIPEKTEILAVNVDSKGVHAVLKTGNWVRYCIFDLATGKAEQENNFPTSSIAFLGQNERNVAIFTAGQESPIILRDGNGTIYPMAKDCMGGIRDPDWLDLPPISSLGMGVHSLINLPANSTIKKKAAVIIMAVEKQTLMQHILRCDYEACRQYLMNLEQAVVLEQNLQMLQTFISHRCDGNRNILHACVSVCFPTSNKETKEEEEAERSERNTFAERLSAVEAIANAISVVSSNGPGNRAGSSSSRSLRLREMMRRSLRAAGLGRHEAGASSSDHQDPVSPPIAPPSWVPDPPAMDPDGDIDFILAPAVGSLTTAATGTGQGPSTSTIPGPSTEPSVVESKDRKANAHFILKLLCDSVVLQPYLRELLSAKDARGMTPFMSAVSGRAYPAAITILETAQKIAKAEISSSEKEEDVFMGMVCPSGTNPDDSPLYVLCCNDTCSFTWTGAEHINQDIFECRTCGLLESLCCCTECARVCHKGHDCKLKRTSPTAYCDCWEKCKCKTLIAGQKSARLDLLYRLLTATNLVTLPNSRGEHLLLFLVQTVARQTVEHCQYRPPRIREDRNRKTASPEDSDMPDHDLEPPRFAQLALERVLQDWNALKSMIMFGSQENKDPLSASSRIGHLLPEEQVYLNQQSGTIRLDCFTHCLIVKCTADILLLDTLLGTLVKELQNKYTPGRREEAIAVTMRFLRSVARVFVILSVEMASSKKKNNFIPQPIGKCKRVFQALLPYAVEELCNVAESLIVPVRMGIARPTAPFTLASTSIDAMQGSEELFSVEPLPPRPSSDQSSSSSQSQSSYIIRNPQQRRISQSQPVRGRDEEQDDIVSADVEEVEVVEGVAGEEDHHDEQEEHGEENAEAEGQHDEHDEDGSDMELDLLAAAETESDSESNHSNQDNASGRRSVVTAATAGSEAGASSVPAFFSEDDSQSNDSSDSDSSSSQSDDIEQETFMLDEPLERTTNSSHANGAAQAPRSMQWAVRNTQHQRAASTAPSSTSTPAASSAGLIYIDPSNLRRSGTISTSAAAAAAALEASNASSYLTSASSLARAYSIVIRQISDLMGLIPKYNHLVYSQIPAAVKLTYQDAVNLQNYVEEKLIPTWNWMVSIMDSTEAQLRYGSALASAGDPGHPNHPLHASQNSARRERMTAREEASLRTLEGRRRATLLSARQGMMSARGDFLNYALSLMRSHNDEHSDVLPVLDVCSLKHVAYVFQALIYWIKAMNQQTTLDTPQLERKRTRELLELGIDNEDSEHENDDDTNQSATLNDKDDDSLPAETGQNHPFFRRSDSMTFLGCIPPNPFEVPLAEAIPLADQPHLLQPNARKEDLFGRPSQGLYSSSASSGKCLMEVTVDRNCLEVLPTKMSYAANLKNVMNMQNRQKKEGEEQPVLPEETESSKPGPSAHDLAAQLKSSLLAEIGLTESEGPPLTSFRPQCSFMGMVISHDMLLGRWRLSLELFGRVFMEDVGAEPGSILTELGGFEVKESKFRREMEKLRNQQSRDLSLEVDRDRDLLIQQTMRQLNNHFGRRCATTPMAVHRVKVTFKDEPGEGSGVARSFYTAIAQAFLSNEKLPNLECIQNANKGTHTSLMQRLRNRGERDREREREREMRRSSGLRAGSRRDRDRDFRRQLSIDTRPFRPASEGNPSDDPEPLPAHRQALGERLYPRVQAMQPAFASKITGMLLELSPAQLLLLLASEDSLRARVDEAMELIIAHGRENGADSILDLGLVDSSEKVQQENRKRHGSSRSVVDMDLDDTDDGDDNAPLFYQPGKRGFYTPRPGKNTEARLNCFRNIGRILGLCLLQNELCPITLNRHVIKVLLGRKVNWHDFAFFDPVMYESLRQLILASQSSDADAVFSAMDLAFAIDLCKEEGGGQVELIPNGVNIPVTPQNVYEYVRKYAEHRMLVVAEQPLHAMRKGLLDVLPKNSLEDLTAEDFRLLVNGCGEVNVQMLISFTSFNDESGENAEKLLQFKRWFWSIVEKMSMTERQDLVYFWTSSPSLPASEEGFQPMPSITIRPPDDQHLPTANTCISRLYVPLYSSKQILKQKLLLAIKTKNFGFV

Binder	phage ELISA signal ratio
LSVAAPMFVPNNAVVS	5.76
EFLNVMAPSWVDITEW	16.9
LSYESAPWWPHMPAEF	13.2
EWQWHNSVDWVPHKAT	12.4
TGVEMMSYKAKPFYPE	7.69
SQLSIMSLEAAPFTWE	10.5
SKELSVNAIPFDPHWY	4.24
VMTLSPHATPYYPQMQ	5.69
MNIDAREWSPASWEVH	3.6
EWGSGWLNFQAAEFIV	8.2

molecular target: UBA52 1-76 Ubiquitin (domain begin residue: 1, domain end residue: 76), P62987; experiment: as above
Procedure, shortened: as §1

Binder	phage ELISA signal ratio
EHMWDAQMWEWSWWDL	15.1
EMWVFTPAEWFQIYLN	16.2
DLHYDWSLEYWTSLLQ	17.2
MTVVEWWTDAQIAEWM	12.5

Molecular target: T1, TSG101 1-145 UEV (domain begin residue: …
Experiment: as above
Procedure, shortened: as §1

Binder	phage ELISA signal ratio
NFNYPEQMYSYNPHWI	20.4 ± 0.54
GPLHPTAPVWENMLKY	15.7
MQEAPYNPAWMEVPEL	27.7
VSDLWWNPTWSSQETI	9.75
YQPNMASAPEWVWESH	29.4

molecular target: UBE2V2 1-145 UQ_con (domain begin residue: 1, domain end residue: 145), Q15819; experiment: as above
Procedure, shortened: as §1

UBE2V2 1-145 UQ_con (domain begin residue: 1, domain end residue: 145), Q15819, sequence (Q15819 whole entry): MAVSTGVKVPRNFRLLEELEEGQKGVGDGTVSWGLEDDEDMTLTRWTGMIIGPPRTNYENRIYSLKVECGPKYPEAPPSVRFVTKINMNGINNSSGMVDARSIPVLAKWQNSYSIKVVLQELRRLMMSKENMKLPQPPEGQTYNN

Binder	phage ELISA signal ratio
TNSMPQWAQSQLAMYR	21.3
YIDYTFFEDGYYRVIE	5.72
FEHLEYSHPYLWEMYF	5.45
SLEWWNDISHPYWWHQ	6.28
QVGWWMELDHPFWWHQ	8.59
DRNAEMAIRQYFMYHE	8.43

molecular target: U2AF2 372-475 RRM_1 (domain begin residue: 372, domain end residue: 475), P26368; experiment: as above
Procedure, shortened: as §1

U2AF2 372-475 RRM_1 (domain begin residue: 372, domain end residue: 475), P26368, sequence (P26368 whole entry): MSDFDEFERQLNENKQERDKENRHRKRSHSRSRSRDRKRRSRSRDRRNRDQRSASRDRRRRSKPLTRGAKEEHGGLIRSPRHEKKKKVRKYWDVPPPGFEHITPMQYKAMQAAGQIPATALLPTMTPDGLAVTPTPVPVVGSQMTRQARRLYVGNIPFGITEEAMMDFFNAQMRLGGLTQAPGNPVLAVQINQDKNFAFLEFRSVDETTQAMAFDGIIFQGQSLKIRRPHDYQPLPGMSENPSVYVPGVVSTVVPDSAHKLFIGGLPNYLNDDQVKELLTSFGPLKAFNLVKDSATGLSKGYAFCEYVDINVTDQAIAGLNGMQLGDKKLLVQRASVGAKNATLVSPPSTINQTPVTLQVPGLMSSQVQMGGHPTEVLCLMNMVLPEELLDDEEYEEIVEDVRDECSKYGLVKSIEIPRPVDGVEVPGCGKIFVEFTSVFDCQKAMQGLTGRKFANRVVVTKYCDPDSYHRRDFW

Binder	phage ELISA signal ratio
FDKWEQRRSVPMGQVQ	3.6
FDRWESRRQSIGLELS	8.37
FSRWEQRQMQSVGGAG	6.45

molecular target: UBE2D2 1-147 UQ_con (domain begin residue: 1, domain end residue: 147), P62837; experiment: as above
Procedure, shortened: as §1

UBE2D2 1-147 UQ_con (domain begin residue: 1, domain end residue: 147), P62837, sequence (P62837 whole entry): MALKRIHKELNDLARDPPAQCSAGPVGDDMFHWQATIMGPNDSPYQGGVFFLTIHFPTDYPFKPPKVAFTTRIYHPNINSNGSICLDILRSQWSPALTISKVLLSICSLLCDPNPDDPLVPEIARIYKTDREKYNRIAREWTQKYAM

Binder	phage ELISA signal ratio
WGHDWMMEWNTLQPMS	4.08
